# Reference: PubChem BioAssay AID504321 (NMMLSC, 2011)
# Calls of active or inactive are those of the source.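 The calls were made as follows: active = GFP response vs DMSO above 150% with enough events counted; inconclusive = fewer than 70 events counted for a yeast strain; inactive = the rest.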
# Test: MEP2-GFP expression modulation in yeast, confirmation, flow cytometry, third cherry pick, S. cerevisiae (AID 504321);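 also: median per-cell GFP fluorescence by flow cytometry across all yeast cells; ratio of sample to DMSO median GFP so 100% equals the DMSO level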
# Conditions: S. cerevisiae MEP2-GFP strain, 3 h, at 10 µM, stronger effect = higher value
row,SMILES,GFP response vs DMSO
1,CCCCC(=O)NCCc1cc2c(OC)ccc(OC)c2[nH]c1=O,108% (inactive)
2,COc1cccc(OCc2cc(C(=O)N3CCN(C)C(c4ccccc4)C3)no2)c1 (centres undefined),108% (inactive)
3,CC(=O)NC(C)c1cc(Cl)c2cccnc2c1O (centres undefined),99% (inactive)
4,Cc1cn2c(N)c(C=C3C=C(Cl)C(=O)C(Cl)=C3)c(=O)nc2s1,112% (inactive)
5,FC(F)Oc1cccc2cccnc12,110% (inactive)
6,COc1ccccc1Nc1nc(NCC(C)C)nc(N)c1[N+](=O)[O-],114% (inactive)
7,Cn1c(NCCO)nc2c(c1=O)C1(CCCCC1)Cc1ccccc1-2,108% (inactive)
8,Cc1ccc(C(=O)Nc2nc(-c3ccccn3)cs2)o1,103% (inactive)
9,COc1ccc(OC)c(Nc2nc(NCCC(C)C)nc(N)c2[N+](=O)[O-])c1,108% (inactive)
10,COc1ccccc1-c1cc(C(F)(F)F)nc(S(=O)(=O)CCCC(=O)NC(C)C)n1,110% (inactive)
11,Cc1nc(Nc2ccc(Cl)cc2)c(C#N)c(=O)[nH]1,108% (inactive)
12,OCCNc1ncnc2ccc(Br)cc12,101% (inactive)
13,Cc1ccc2c(Cl)cc(Cl)c(O)c2n1,168% (active)
14,Cc1cccc(N/C=C/C(=O)c2ccc(Cl)cc2)c1,112% (inactive)
15,Cc1ccc2nc(-c3ccc(NC(=O)c4cccnc4)cc3)oc2c1,114% (inactive)
16,Cc1nc2c(O)cccc2cc1CO,103% (inactive)
17,O=C(Nc1ccccc1)ON=C1c2ccccc2-c2ccccc21,99% (inactive)
18,Nc1[nH]c(=O)nc(Nc2ccccc2)c1N=O,108% (inactive)
19,Cc1ccc2c(C)ccc(O)c2n1,114% (inactive)
20,COc1ccc(N/C(C)=C/C(=O)c2ccccc2)cc1,103% (inactive)

row,SMILES,GFP response vs DMSO
1,Cc1cccc(Nc2cc(=O)[nH]c(=O)[nH]2)c1,108% (inactive)
2,C/C(=C\C(=O)c1ccc(Cl)cc1)Nc1ccc(Br)cc1,105% (inactive)
3,CC(=O)Nc1ccc(-c2nc3ccccc3o2)cc1,110% (inactive)
4,COC(=O)c1cc(=O)c2cccc(OC)c2[nH]1,110% (inactive)
5,Nc1c(C(=O)O)ccc2c1C(=O)c1ccccc1C2=O,127% (inactive)
6,C/C(=N\NC(=O)c1cccc2ccccc12)c1cccnc1,108% (inactive)
7,COc1ccccc1Nc1nc(NCCC(C)C)nc(N)c1[N+](=O)[O-],105% (inactive)
8,COc1cccc2c(O)cc(=O)n(C)c12,108% (inactive)
9,Oc1c(Cl)cc(Cl)c2cccnc12,181% (active)
10,O=C(Nc1cccc2ccccc12)ON=C1CCCCC1,121% (inactive)
11,O=C(Nc1cccc(Cl)c1)ON=C1c2ccccc2-c2ccccc21,110% (inactive)
12,CC1=CN2C(=N)/C(=C/c3ccco3)C(=O)N=C2S1,105% (inactive)
13,CCCC(=O)Nn1cnc2c(c1=O)C1(CCCC1)Cc1ccccc1-2,105% (inactive)
14,COc1ccc(OC)c2c(C)cc(C)nc12,108% (inactive)
15,CCCOCc1ccc(O)c2ncccc12,110% (inactive)
16,CC1=CN2C(=N)/C(=C/c3ccc(C)o3)C(=O)N=C2S1,105% (inactive)
17,COCCCNc1nc(N)c([N+](=O)[O-])c(Nc2ccccc2OC)n1,110% (inactive)
18,Nc1cc(C(=O)O)c(N)c2c1C(=O)c1ccccc1C2=O,110% (inactive)
19,CC1=NNC(=O)/C1=C\c1cn(-c2ccccc2)nc1-c1ccc(F)cc1,131% (inactive)
